Measured values published in PubChem BioAssay (NCATS).
Inconclusive results are not listed. Activity calls are given as the source filed them. Unless noted, calls come from the whole dose curve; as a rule, active = well fitted curve in the direction sought with a large enough effect; inconclusive = small, poorly fitted or top-dose-only effect, or another doubt; inactive = no such curve, though single readings can be large; an effect the other way counts as inactive or inconclusive.

Experiments:
[1] = NS1 protein of Zika virus - qHTS assay to identify small molecule inhibitors in human HEK 293 cells (AID 1347053); note: nearly all actives have a fitted effect of over 55% in size; note: potency is the fitted concentration of half-maximal effect
Method in brief: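 Compound-treated (1 h pre-infection) HEK 293 cells infected with ZIKV MR766, MOI = 0.5; after 24 h at 37 C, NS1 read by TR-FRET; data normalized to uninfected and infected controls.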

[2] = target: T1, Tyrosine-protein phosphatase non-receptor type substrate 1 (Homo sapiens) + Leukocyte surface antigen CD47 (Homo sapiens) (UniProt P78324+Q08722); test: CD47-SIRPalpha protein protein interaction - LANCE assay qHTS validation (AID 1347057; active = well fitted curve in the direction sought with a large enough effect in the signal ratio, with a control signal flat, not every such curve was filed as active; the % refers to the signal ratio; note: series mostly up to about 38 µM)
T1 sequence (P78324 whole entry, looked up, the tested form may be a part): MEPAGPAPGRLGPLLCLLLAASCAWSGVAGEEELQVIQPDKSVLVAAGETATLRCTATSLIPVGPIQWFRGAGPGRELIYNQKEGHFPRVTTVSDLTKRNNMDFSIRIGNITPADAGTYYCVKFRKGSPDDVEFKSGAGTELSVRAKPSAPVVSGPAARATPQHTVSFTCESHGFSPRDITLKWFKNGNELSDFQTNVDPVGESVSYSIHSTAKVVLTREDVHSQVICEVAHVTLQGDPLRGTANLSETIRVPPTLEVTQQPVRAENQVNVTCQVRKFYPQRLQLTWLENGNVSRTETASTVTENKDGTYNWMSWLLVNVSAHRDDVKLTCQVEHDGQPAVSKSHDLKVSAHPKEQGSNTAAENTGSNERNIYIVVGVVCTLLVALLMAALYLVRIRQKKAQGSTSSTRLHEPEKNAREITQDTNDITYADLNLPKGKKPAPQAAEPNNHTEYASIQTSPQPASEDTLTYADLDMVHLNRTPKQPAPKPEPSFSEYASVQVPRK
T1 sequence (Q08722 whole entry, looked up, the tested form may be a part): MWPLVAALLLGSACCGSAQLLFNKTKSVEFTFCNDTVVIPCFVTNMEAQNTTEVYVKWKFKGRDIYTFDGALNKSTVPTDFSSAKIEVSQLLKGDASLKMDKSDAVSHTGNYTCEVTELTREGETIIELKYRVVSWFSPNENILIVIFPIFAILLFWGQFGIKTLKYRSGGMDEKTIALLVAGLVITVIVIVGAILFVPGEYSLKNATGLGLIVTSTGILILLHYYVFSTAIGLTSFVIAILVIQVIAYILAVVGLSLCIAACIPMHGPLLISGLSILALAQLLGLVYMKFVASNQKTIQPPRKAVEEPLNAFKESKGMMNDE
Method in brief: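 Inhibition of soluble CD47/SIRPalpha ectodomain association by titrated compounds, measured as 665/615 nm time-resolved FRET ratio after sequential 30 min room-temperature incubations.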

[3] = target: T1, Tyrosine-protein phosphatase non-receptor type substrate 1 (Homo sapiens) + Leukocyte surface antigen CD47 (Homo sapiens); test: CD47-SIRPalpha protein protein interaction - Alpha assay qHTS validation (AID 1347059);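 note: bead proximity luminescence from CD47 binding SIRPalpha after compound preincubation with SIRPalpha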
Method in brief: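 AlphaScreen signal between CD47-His (12.5 nM) and biotin-SIRPalpha (25 nM) soluble extracellular domains, bead-captured via Ni-NTA and streptavidin. Compounds, in 7-point titrations, met SIRPalpha 30 min before CD47; PBS pH 7.4 with 0.05% IGEPAL.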

[4] = qHTS of pediatric cancer cell lines to identify multiple opportunities for drug repurposing: Primary screen for TC32 cells (AID 1347089); note: nearly all actives have a fitted effect of over 60% in size; note: potency is the fitted concentration of half-maximal effect
Method in brief: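 In the primary qHTS, MIPE compounds were tested at 11 concentrations (0.78 nM to 46 µM) and NPC compounds at 8 (0.59 nM to 46 µM) on TC32 cells for 48 h. CellTiter-Glo luminescence gave viability.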

[5] = qHTS of pediatric cancer cell lines to identify multiple opportunities for drug repurposing: Primary screen for DAOY cells (AID 1347090); note: nearly all actives have a fitted effect of over 55% in size; note: potency is the fitted concentration of half-maximal effect
Method in brief: (§1)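 Cell viability, CellTiter-Glo luminescence; 500-1,000 cells/well, 8- or 11-point titration, 48 h compound exposure at 37 degrees C, 5% CO2. Controls: DMSO neutral, bortezomib 2.3 µM final as positive.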

[6] = qHTS of pediatric cancer cell lines to identify multiple opportunities for drug repurposing: Primary screen for SJ-GBM2 cells (AID 1347091); note: potency is the fitted concentration of half-maximal effect
Method in brief: as §1

[7] = qHTS of pediatric cancer cell lines to identify multiple opportunities for drug repurposing: Primary screen for A673 cells (AID 1347092); note: nearly all actives have a fitted effect of over 45% in size; note: potency is the fitted concentration of half-maximal effect
Method in brief: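 48 h compound exposure, A673, 500-1,000 cells/well, 37 degrees C/5% CO2. MIPE: 11-point, 0.78 nM-46 µM; NPC: 8-point, 0.59 nM-46 µM (final). Readout CellTiter-Glo luminescence after 15 min RT.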

[8] = qHTS of pediatric cancer cell lines to identify multiple opportunities for drug repurposing: Primary screen for SK-N-MC cells (AID 1347093); note: potency is the fitted concentration of half-maximal effect
Method in brief: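 Metabolically active cells were quantified by ATP-dependent luminescence (CellTiter-Glo, 15 min at room temperature) following 48 h treatment. Cells had been plated at 500-1,000 per well and settled for 5 h beforehand.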

[9] = qHTS of pediatric cancer cell lines to identify multiple opportunities for drug repurposing: Primary screen for BT-37 cells (AID 1347094); note: potency is the fitted concentration of half-maximal effect
Method in brief: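 Readout: CellTiter-Glo luminescence, 48 h treatment. Controls DMSO (neutral) and bortezomib 2.3 µM final (positive). Potency and efficacy taken from primary-screen concentration-response curves.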

[10] = target: Parathyroid hormone/parathyroid hormone-related peptide receptor (Homo sapiens) (UniProt Q03431); test: qHTS for PTHR1 Agonists: Optimization Screen against the NCGC LOPAC library (AID 1347079);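 note: GloSensor cAMP luminescence in HEK-293 GP2 cells expressing human PTHR1 with IBMX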
Chain of Parathyroid hormone/parathyroid hormone-related peptide receptor (Homo sapiens) (Q03431 whole entry, looked up): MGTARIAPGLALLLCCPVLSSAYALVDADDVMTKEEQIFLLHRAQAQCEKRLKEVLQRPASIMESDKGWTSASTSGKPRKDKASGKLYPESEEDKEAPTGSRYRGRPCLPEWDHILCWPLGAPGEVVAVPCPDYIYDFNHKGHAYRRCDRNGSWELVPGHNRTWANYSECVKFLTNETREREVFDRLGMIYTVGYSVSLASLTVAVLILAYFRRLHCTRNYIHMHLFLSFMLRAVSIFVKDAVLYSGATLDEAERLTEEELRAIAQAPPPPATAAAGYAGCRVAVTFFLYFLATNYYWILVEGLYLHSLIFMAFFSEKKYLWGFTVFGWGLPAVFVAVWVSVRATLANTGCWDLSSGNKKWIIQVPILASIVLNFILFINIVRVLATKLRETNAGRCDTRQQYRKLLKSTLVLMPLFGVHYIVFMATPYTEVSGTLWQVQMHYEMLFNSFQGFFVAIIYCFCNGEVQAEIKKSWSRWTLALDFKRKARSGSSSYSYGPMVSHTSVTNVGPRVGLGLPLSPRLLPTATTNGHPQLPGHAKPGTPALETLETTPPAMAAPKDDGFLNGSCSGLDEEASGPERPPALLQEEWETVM
Method in brief: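 Signal increase flags agonism. GP2 cells, derived from HEK-293, express human PTHR1 and a GloSensor cAMP construct.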

Measured: Potency

COc1ccc2cc([C@H](C)C(=O)O)ccc2c1
not listed: [10]
inactive: all other assays above

CCOC(=O)C1=C(O)C(=O)N(Cc2ccccc2)C1
not listed: [7] | [9] | [10]
inactive: all other assays above

NCCCCNCCCN
active: [8] 3.32 µM
not listed: [7]
inactive: all other assays above

CC(=O)O[C@H]1C(=O)[C@@]2(C)C([C@H](OC(=O)c3ccccc3)[C@]3(O)C[C@H](OC(=O)[C@H](O)[C@@H](NC(=O)c4ccccc4)c4ccccc4)C(C)=C1C3(C)C)[C@]1(OC(C)=O)CO[C@@H]1C[C@@H]2O (stereo partly drawn)
active: [1] 0.0066 µM | [4] 0.0017 µM | [7] 0.001 µM | [8] 0.001 µM
inactive: [10]

CC(C)c1ccc2c(c1)c(SC(C)(C)C)c(CC(C)(C)C(=O)O)n2Cc1ccc(Cl)cc1
active: [5] 23.5 µM | [6] 20.9 µM | [8] 8.33 µM | [9] 27.3 µM
not listed: [7]
inactive: all other assays above

C[C@@H](c1ncncc1F)[C@](O)(Cn1cncn1)c1ccc(F)cc1F
inactive: [1] | [2] | [3] | [6] | [9]

CN(C)C(=O)[C@H](O)[C@H](Cc1ccccc1)NC(=O)c1cc2cc(Cl)ccc2[nH]1
active: [5] 7.43 µM | [6] 4.69 µM | [7] 5.9 µM | [8] 1.18 µM
inactive: [1] | [2] | [3] | [9]

O=C(NCC1CCCCN1)c1cc(OCC(F)(F)F)ccc1OCC(F)(F)F (stereo not drawn)
inactive: [1] | [4]

O=C1NC(=O)C(c2ccccc2[N+](=O)[O-])=C1Nc1ccc(O)c(Cl)c1
active: [7] 5.9 µM | [8] 0.118 µM
not listed: [4] | [6]
inactive: all other assays above

CC(=O)N1CCN(c2ccc(OC[C@H]3CO[C@](Cn4ccnc4)(c4ccc(Cl)cc4Cl)O3)cc2)CC1
inactive: [1] | [2] | [10] | [4]

c1cnc2cc3c(cc2n1)C1CNCC3C1
not listed: [8] | [10]
inactive: all other assays above

O=c1ccc2ccc(O)c(O)c2o1
active: [5] 7.43 µM | [7] 5.9 µM
not listed: [8]
inactive: all other assays above

Oc1ccc(-c2nc(-c3ccc(F)cc3)c(-c3ccncc3)[nH]2)cc1
active: [5] 23.5 µM | [7] 14.8 µM | [8] 2.35 µM
not listed: [4] | [6]
inactive: all other assays above

Oc1ccc2ccccc2c1SSc1c(O)ccc2ccccc12
active: [7] 18.7 µM
inactive: [1] | [2] | [3] | [10]

CCN(CC)CCOc1ccc(Nc2ncc3cc(-c4c(Cl)cccc4Cl)c(=O)n(C)c3n2)cc1
active: [1] 0.166 µM | [4] 6.58 µM | [5] 0.187 µM | [6] 0.418 µM | [7] 0.118 µM | [8] 0.105 µM | [9] 6.11 µM
inactive: [2] | [3]

O=C(c1ccccc1)c1ccc2n1CCC2C(=O)O (stereo not drawn)
not listed: [5] | [7] | [8]
inactive: all other assays above

CC1(C)C(=O)N(CCN2CCC(C(=O)c3ccc(F)cc3)CC2)c2ccccc21
not listed: [5] | [8]
inactive: all other assays above

O=C1c2c(O)cc(O)cc2OC(c2ccc(O)c(O)c2)C1O (stereo not drawn)
active: [8] 4.69 µM
not listed: [4]
inactive: all other assays above

CNC[C@H](O)c1ccc(O)c(O)c1
active: [7] 42.9 µM
not listed: [8]
inactive: all other assays above

O=C(O)c1cccnc1Nc1cccc(C(F)(F)F)c1
active: [8] 26.6 µM
inactive: all other assays above

C[C@H](Cc1ccc(O)c(O)c1)[C@@H](C)Cc1ccc(O)c(O)c1
active: [8] 11.8 µM
inactive: [1] | [2] | [3] | [10]
